CYP2C9 activ – CYP2C9 (human) activation. P11712. AID 1024. recombinant CYP2C9, luciferin-H conversion, luminescence; stronger effect = higher value; factor 1 = untreated enzyme, 0 = blocked. activation factor at 5 µM. hit rate 1.4% among 96,000;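 active = activation factor of 2 or more for CYP2C9 at a 5 µM dose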;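 note: 0 = sulfaphenazole-blocked wells and 1 = vehicle-only wells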
Target sequence (P11712 whole entry, looked up): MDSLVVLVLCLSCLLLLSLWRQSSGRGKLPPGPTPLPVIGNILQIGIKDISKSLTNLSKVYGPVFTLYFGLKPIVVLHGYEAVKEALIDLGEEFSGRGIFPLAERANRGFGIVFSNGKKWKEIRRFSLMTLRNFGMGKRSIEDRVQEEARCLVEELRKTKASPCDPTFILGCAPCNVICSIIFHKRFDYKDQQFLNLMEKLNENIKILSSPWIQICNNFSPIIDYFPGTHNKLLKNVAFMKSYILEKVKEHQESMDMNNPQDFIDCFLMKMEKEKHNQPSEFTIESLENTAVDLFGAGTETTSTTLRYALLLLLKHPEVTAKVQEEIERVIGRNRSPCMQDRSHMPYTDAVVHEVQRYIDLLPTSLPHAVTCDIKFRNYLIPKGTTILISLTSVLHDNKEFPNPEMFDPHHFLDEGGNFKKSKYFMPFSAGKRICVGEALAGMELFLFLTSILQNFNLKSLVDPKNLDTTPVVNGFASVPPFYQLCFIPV
Cav32 inh – human Cav3.2 channel inhibition, primary screen; O95180; Cav3.2-expressing cells, Fluo-4 calcium fluorescence FDSS; stronger effect = lower value; B-score at 10 µM; hit rate 4% among 100,000; AID 449739;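 active = single-dose well whose peak fluorescence ratio is a statistical outlier from its plate by either plate-standardised score or position-corrected B-score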
CYP2C19 inhib – blocks human cytochrome P450 2C19; CYP2C19 Supersomes, luciferin-H EGE luminescence, 30 min; P33261; hit rate 21% among 96,000; inhibition, % at 5 µM;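 active = CYP2C19 inhibition above a set limit at 5 µM in the primary screen, cut at about 50% in these data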;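 note: plate controls were negative control wells for no effect and 2.5 mM tranylcypromine positive control for full effect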
CYP2C9 inhib – human CYP2C9 inhibition; P11712; CYP2C9 Supersomes, luciferin-H conversion, luminescence; inhibition, % at 5 µM; hit rate 20% among 96,000;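 active = blocking of liver enzyme CYP2C9 beyond about 50% at 5 µM, limit read from the data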
CYP2C19 activ – increases human CYP2C19 enzyme activity; recombinant CYP2C19, luciferin-H EGE luminescence; stronger effect = higher value; 0 = fully inhibited enzyme, 1 = untreated enzyme; AID 1025; activation factor at 5 µM; 96,000 tested, under 10 active; P33261;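 active = activation factor of at least 2 at 5 µM in the primary screen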;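 note: 0 = wells with 2.5 mM tranylcypromine and 1 = vehicle-only wells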
An asterisk follows results filed as active; · = not tested or not shown. A selection: hits, their analogues and other compounds. The true share with any hit is near 27%.

SMILES	CYP2C9 activ	Cav32 inh	CYP2C19 inhib	CYP2C9 inhib	CYP2C19 activ
CN(C)C(=O)C(CCN1CCC(O)(c2ccc(Cl)cc2)CC1)(c1ccccc1)c1ccccc1	·	-4.6*	·	·	·
CCOC(=O)CN(C(=O)CNC(=O)c1cccs1)C(C(=O)NC1CCCCC1)c1cccs1 (stereo not given)	·	0.73	·	·	·
CC(C)c1ccc(OCc2nc(-c3ccccn3)no2)c(Br)c1	0.6	-2.8	34	37	0.7
Cc1ccc(S(=O)(=O)N2C(=O)CCC2C(=O)Nn2cnnc2)cc1 (stereo not given)	1.2	0.64	-11	-23	1.1
O=C(OC1CCOC1=O)c1ccc2ccccc2n1 (stereo not given)	1.1	0.47	-2	-6	1
Cc1nc2c(C(=O)NCc3ccc4c(c3)OCO4)c[nH]n2c(=O)c1Cl	0.2	1.6	-12	77*	1.1
Cc1sc2ncnc(NCC(c3ccco3)N3CCCC3)c2c1C (stereo not given)	0.5	0.64	28	48	0.7
COc1ccc(S(=O)(=O)N2CC3CCCN3c3cc(C(F)(F)F)ccc32)cc1 (stereo not given)	1.3	-3.9	92*	-30	0.1
O=C(c1ccc(F)cc1)C1CCN(C(=O)Nc2ccc(F)cc2)CC1	0.6	1.2	26	39	0.7
O=C(c1cc(C2CC2)on1)N1CCN(c2ccc(F)cc2)CC1	0.8	0.94	83*	16	0.2
CC[n+]1c(/C=C/C=C/N(C(C)=O)c2ccccc2)sc2ccccc21	·	-4.6*	·	·	·
c1ccc2nc(N3CCCC3)c(N3CCCC3)nc2c1	0.9	-0.63	6	8	0.9
COc1cccc(NC(=O)CSc2nc3ccccc3cc2Cc2ccccc2)c1	0.3	-4*	94*	68*	0.1
Cc1[nH]nc2c1C1(CCN(C(=O)c3ccccc3)CC1)C(C#N)=C(N)O2	1.1	0.83	-2	-12	1
COC(=O)COc1cccc2c(=O)n(CC(=O)NCCc3ccccc3)ccc12	·	-0.58	·	·	·
O=C(CSc1ccc2nnc(-c3cccnc3)n2n1)NCc1ccc2c(c1)OCO2	0.9	0.56	-13	11	1.1
O=C(NC(=S)Nc1ccc(N2CCCCC2)cc1)c1cccs1	1	-2.3	-4	-3	1
CC(C)CC(COCc1ccc(Cl)cc1)N1CCN(C(=O)c2ccc(Cl)cc2Cl)CCC1=O (stereo not given)	·	-2.4	·	·	·
CC(C)C[C@H](NC(=O)c1[nH]cnc1C(=O)Nc1ccccc1)C(=O)OC(C)(C)C	·	1.6	·	·	·
O=C1CN(c2nc3ccccc3n3cnnc23)CC(=O)N1CCc1ccccc1	0.4	-0.43	44	62*	0.6
CCOC(=O)c1sc(Nc2ccccc2)nc1C	0.6	-0.97	24	41	0.8
COc1cccc(-c2cc(C(F)(F)F)n3ncc(C(=O)NCC4CCCO4)c3n2)c1 (stereo not given)	0.5	-2.7	46	55*	0.5
COc1ccc(NC(=O)NCCN2C(=O)C3C4C=CC(C4)C3C2=O)cc1 (stereo not given)	0.8	0.17	13	16	0.9
CN(CCNC(=O)c1cccc(N2CCCC2=O)c1)Cc1ccccc1	0.8	-0.013	18	20	0.8
CCCCCCOC(=O)C(C#N)c1nc2ccccc2nc1N1CCCCC1 (stereo not given)	0.7	-5.3*	36	30	0.6
SMILES	CYP2C9 activ	Cav32 inh	CYP2C19 inhib	CYP2C9 inhib	CYP2C19 activ
COC(=O)Nc1ccc(S(=O)(=O)N(CCO)CCO)cc1	0.9	-1.4	1	12	1
NC(=O)c1c(-c2cccs2)csc1N	0.9	-0.19	-9	6	1.1
CN(C(=O)Nc1ccc(Cl)cc1Cl)[C@H]1c2cc(Br)ccc2OC[C@H]1CO	0.1	-2.5	41	87*	0.6
O=C(NC1CCCCCC1)C1c2ccccc2C(=O)N1Cc1cccnc1 (stereo not given)	1	1.8	52*	2	0.5
CC(C)(C)c1cc(C(=O)O)c(CN2CCCCC2)o1	1	0.045	19	2	0.8
C=CCNC(=O)c1onc(CSc2ccccn2)c1C(=O)NCC=C	·	0.97	·	·	·
Cn1c(CCNC(=O)c2ccco2)nc2cc(NS(=O)(=O)c3ccc(Cl)cc3)ccc21	0	-0.95	89*	98*	0.1
Cc1ccc(C)c(N2CCN(C(=O)C3CCN(c4nc(C)cc(C)n4)CC3)CC2)c1	1.2	-5.6*	16	-22	0.8
CN(C)C(=O)CSc1nnc([C@H](Cc2c[nH]c3ccccc23)NC(=O)OC(C)(C)C)o1	0.9	0.51	10	13	0.9
O=C(NC1CCCCC1)c1ccc(S(=O)(=O)NCc2ccco2)cc1	0.7	-0.46	9	27	0.9
O=C(O)c1ccc(CSc2nnc(-c3ccco3)o2)cc1	0.6	-1.3	-6	38	1.1
COc1ccc(OC)c2[nH]c(=O)c(CCNC(=O)C(C)C)cc12	1.2	0.00023	15	-16	0.8
CS/C(=N\S(=O)(=O)c1cccs1)NC(=O)CSc1nc2ccccc2s1	0	-2.6	80*	100*	0.2
O=C(c1cccs1)N1CCN(CCc2ccccc2)CC1	0.6	0.23	79*	43	0.2
CCOC(=O)CSc1nc2ccsc2c(=O)n1C1CCN(C(=O)OCC)CC1	0.4	-0.81	42	62*	0.6
O=C(NCc1ccc2c(c1)OCO2)c1nn(-c2ccccc2)c(=O)c2ccccc12	0.1	-1.3	87*	94*	0.1
CCCc1cc(C(=O)Nc2ccccc2C(=O)OC)no1	2.2*	0.39	20	-117	0.8
Cc1ccc2nc(NC(=O)CSc3nc4ccccc4o3)sc2c1	0.4	-0.37	45	55*	0.5
CN(c1ccc(C(=O)Nc2ccc3c(c2)OCCO3)cc1)S(C)(=O)=O	0.7	0.17	38	34	0.6
COC(=O)c1ccccc1NC(=O)COC(=O)CSCC(=O)N1CCOCC1	1	-0.09	7	-3	0.9
CCCc1cc(=O)n2[nH]c(NCc3c(F)cccc3Cl)nc2n1	0.5	-0.4	13	47	0.9
CCOC(=O)C1CCN(Cc2ccc(F)cc2)CC1	·	0.97	·	·	·
CCOc1cc(C2C(C(=O)OC)=C(C)N=C3SCCC(=O)N32)ccc1OC(C)=O (stereo not given)	0.7	-0.75	35	30	0.6
COc1ccc(C(C[N+](=O)[O-])c2c(-c3ccccc3)cc3ccccn23)c(OC)c1 (stereo not given)	0.3	-2.3	37	70*	0.6
CCN1c2ccccc2-c2nc3ccccc3n2C1c1ccncc1 (stereo not given)	0	-0.82	98*	100*	0
O=C(O)CC(c1ccccc1)c1ccccc1	0.5	-1.2	-5	52*	1.1
O=C(CCc1ccc(S(=O)(=O)NCCc2ccccc2)cc1)NCc1ccco1	·	-0.4	·	·	·
O=C(c1cnc2n(c1=O)CCS2)N1CCN(c2ccc(Cl)c(Cl)c2)CC1	0.9	0.69	17	8	0.8
CSc1cccc(NC(=O)CN(C)S(=O)(=O)c2ccccc2)c1	0.8	-2.3	86*	20	0.1

Screening data from PubChem BioAssay.
